{
  "source": "PubChem BioAssay AID2235",
  "about": "(The Scripps Research Institute Molecular Screening Center, 2010)",
  "note": "In all, about 320,000 compounds went through this assay and about 2,800 (0.88%) were called active.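 Rule for the calls: active = inhibition above the mean inhibition of all tested compounds plus 3 SD, computed separately for each screening campaign (cut at about 15% in these data); inactive = the rest.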 The entries come from a sample that favours actives as a whole.",
  "data": [
    {"target": "Serine/threonine-protein phosphatase PP1-alpha catalytic subunit (Homo sapiens) (UniProt P62136)", "sequence (P62136 whole entry, looked up)": "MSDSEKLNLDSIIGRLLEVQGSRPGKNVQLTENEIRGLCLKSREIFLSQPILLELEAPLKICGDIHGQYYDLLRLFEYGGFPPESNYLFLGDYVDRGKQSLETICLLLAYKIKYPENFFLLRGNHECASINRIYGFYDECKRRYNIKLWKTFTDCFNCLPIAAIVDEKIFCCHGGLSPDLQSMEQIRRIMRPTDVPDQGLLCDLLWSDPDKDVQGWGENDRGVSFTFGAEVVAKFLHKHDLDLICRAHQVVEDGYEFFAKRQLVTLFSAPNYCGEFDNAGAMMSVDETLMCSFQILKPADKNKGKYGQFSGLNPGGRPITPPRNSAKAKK", "experiment": "inhibition of human PP1 catalytic subunit – biochemical, fluorescence, OMFP substrate, single point, counter-screen for PP5 inhibitor project, primary screen (AID 2235)", "details": "purified PP1alpha, at 6.7 µM, hits give high values", "values": [
      {"smiles": "Nc1ncnc(Nc2cccc(Cl)c2Cl)n1", "inhibition": "-0.33% (inactive)"},
      {"smiles": "COCC(C)NC(=O)COc1nncc2ccccc12", "note": "(centres undefined)", "inhibition": "-1.71% (inactive)"},
      {"smiles": "C=CCN(CC=C)S(=O)(=O)c1ccc(C(=O)Nc2nc3c(s2)CCc2ccccc2-3)cc1", "inhibition": "25.9% (active)"},
      {"smiles": "N#Cc1c(-c2ccccc2)nc(SCc2cccc(C(F)(F)F)c2)[nH]c1=O", "inhibition": "22.1% (active)"},
      {"smiles": "COc1cccc(/C=N/Nc2cc(C)nc(-c3ccccc3O)n2)c1O", "inhibition": "6.15% (inactive)"},
      {"smiles": "O=C(OCC1O[C@@H](OC(=O)c2cc(O)c(O)c(O)c2)[C@@H](OC(=O)c2cc(O)c(O)c(O)c2)[C@@H](OC(=O)c2cc(O)c(O)c(O)c2)[C@@H]1OC(=O)c1cc(O)c(O)c(O)c1)c1cc(O)c(O)c(O)c1", "note": "(some centres undefined)", "inhibition": "82.4% (active)"},
      {"smiles": "Cc1ccc(C2=N/C(=C\\c3ccc(OS(=O)(=O)c4ccc(C)cc4)cc3)C(=O)O2)cc1", "inhibition": "0.93% (inactive)"},
      {"smiles": "O=C(CN1CCN(Cc2ccccc2)CC1)NC(c1ccccc1)c1ccccc1", "inhibition": "10.6% (inactive)"},
      {"smiles": "CCCC[C@H]1COCCS(=O)(=O)N1Cc1cccc(Cl)c1", "inhibition": "-6.26% (inactive)"},
      {"smiles": "CC1(C)C2CC=C(/C=N/NC(=O)c3ccc(Cl)cc3)C1C2", "note": "(centres undefined)", "inhibition": "0.59% (inactive)"},
      {"smiles": "COc1ccc(/C=C2\\SC(=S)N(CCCC(=O)NC3CCCC3)C2=O)cc1OC", "inhibition": "3.46% (inactive)"},
      {"smiles": "COc1cccc(NC(=O)Cn2c3ccccc3c3nc4n(c(=O)c32)CCS4)c1", "inhibition": "-2.19% (inactive)"},
      {"smiles": "Cc1ccc(NC(=O)CSc2nnc(-c3cnccn3)n2Cc2ccco2)cc1C", "inhibition": "1.95% (inactive)"},
      {"smiles": "CCCc1nnc(NC(=O)CCC(=O)N2CCN(S(=O)(=O)c3ccc(OC)cc3)CC2)s1", "inhibition": "-4.44% (inactive)"}
    ]}
  ]
}
